Test results: paper PMC5540273 (PLoS ONE, 2017)

Experiments:
Settings in all cases: concentration: 1 μM, replicates: in singlicate; n = 1
[1] = system: RPS6KA4(Kin.Dom.1-N-terminal)
[2] = system: RPS6KA4(Kin.Dom.2-C-terminal)
[3] = system: RPS6KA5(Kin.Dom.1-N-terminal)
[4] = system: RPS6KA5(Kin.Dom.2-C-terminal)
[5] = system: T1, RSK1(Kin.Dom.1-N-terminal)
T1 construct: gene RPS6KA1

[6] = system: T2, RSK1(Kin.Dom.2-C-terminal)
T2 construct: gene RPS6KA1

[7] = system: T3, RSK2(Kin.Dom.1-N-terminal)
T3 construct: gene RPS6KA3

[8] = system: T4, RSK2(Kin.Dom.2-C-terminal)
T4 construct: gene RPS6KA3

[9] = system: T5, RSK3(Kin.Dom.1-N-terminal)
T5 construct: gene RPS6KA2

[10] = system: T6, RSK3(Kin.Dom.2-C-terminal)
T6 construct: gene RPS6KA2

[11] = system: T7, RSK4(Kin.Dom.1-N-terminal)
T7 construct: gene RPS6KA6

[12] = system: T8, RSK4(Kin.Dom.2-C-terminal)
T8 construct: gene RPS6KA6

S6K1 = system: S6K1
SBK1 = system: SBK1
SGK2 = system: SGK2
SGK3 = system: SGK3
SGK = system: SGK
SIK2 = system: SIK2
SIK = system: SIK
SLK = system: SLK
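Note: KINOMEscan kinase panel screen.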

SMILES	%Inh [1] [%]	%Inh [2] [%]	%Inh [3] [%]	%Inh [4] [%]	%Inh [5] [%]	%Inh [6] [%]	%Inh [7] [%]	%Inh [8] [%]	%Inh [9] [%]	%Inh [10] [%]	%Inh [11] [%]	%Inh [12] [%]	%Inh (S6K1) [%]	%Inh (SBK1) [%]	%Inh (SGK2) [%]	%Inh (SGK3) [%]	%Inh (SGK) [%]	%Inh (SIK2) [%]	%Inh (SIK) [%]	%Inh (SLK) [%]
C[C@@H]1CC[C@@H](C(=O)Nc2ccccc2)CN1c1cc(-c2ccc3c(N)n[nH]c3c2)nc(N)n1 [GSK2286062]	4	0	6	2	14	3	7	19	2	24	0	17	0	26	0	0	0	0	0	1
NCCCC(NC(=O)c1cc(Br)c(-c2ccnc3[nH]ccc23)s1)c1ccccc1.O=C(O)C(F)(F)F.O=C(O)C(F)(F)F (centres unmarked) [GSK1287544]	53	1	51	5	0	0	29	0	12	0	8	0	58	44	65	52	54	0	19	14
Oc1cc(Nc2ccnc3cc(I)ccc23)ccc1F [GW552771]	0	0	5	0	0	29	13	26	0	0	7	87	35	8	2	1	19	57	29	16
CC(C)(C)c1ccc2nccc(Nc3cccc(O)c3)c2c1 [GW856795]	0	0	0	0	0	0	0	49	19	30	0	27	9	0	1	0	15	0	0	55
Nc1ncnc2c1nc(-c1ccccc1)n2-c1ccccc1 [SKF-97293]	9	10	16	11	19	0	40	27	18	0	36	0	29	53	0	16	23	0	8	0
Cc1ccc(S(=O)(=O)Nc2ccc(Nc3nccc(Nc4cccc5[nH]ncc45)n3)cc2)cc1 [GSK581271]	0	0	0	0	1	14	15	0	5	0	0	0	14	26	9	0	0	67	36	0
Cc1ccc(C)c(NC(=O)NC2CCN(c3ccnc(Nc4ccc(F)cc4)n3)C2)c1 (centres unmarked) [GSK1379720]	8	0	0	22	13	0	3	0	0	0	0	6	8	1	2	0	0	0	0	0
c1ccc(-c2n[nH]cc2Nc2ccnc3ccccc23)nc1 [GW694077]	3	56	5	56	19	16	27	24	0	30	1	6	33	25	61	47	89	0	0	0
COc1cc(Nc2nccc(-c3c(-c4cccc(NC(=O)c5c(F)cccc5F)c4)nn4ccccc34)n2)cc(OC)c1OC [GSK323521]	25	0	27	0	5	14	32	47	25	9	0	23	7	17	26	7	22	0	30	25
O=C(Nc1cccc(-c2nn3ncccc3c2-c2ccnc(Nc3ccccc3)n2)c1)c1c(F)cccc1F [GSK198271]	18	0	18	0	95.3	5	0	0	37	17	1	22	0	13	0	4	0	6	44	95
Cl.Cl.NCC(NCc1ccc(-c2ccnc3[nH]ccc23)s1)c1ccccc1 (centres unmarked) [GSK1321565]	16	57	32	53	25	0	36	0	39	14	55	26	53	57	0	43	55	0	5	74
CSc1cccc2c(-c3ccncn3)c(-c3ccc(F)cc3)nn12 [GW514786]	28	0	3	7	5	38	0	11	11	0	0	90	0	2	15	0	1	2	2	22
CNC(=O)c1ccccc1Nc1nc(Nc2ccc(N3CCOCC3)cc2)ncc1Cl.Cl [GSK1576028]	99.7	0	90	44	100	54	100	0	99.3	25	99.3	38	97	90.5	50	87	97.1	92.4	99	99.5
Cn1cc(-c2[nH]c3cc(NC(=O)[C@H](N)C4CCCCC4)cc4c3c2C=NNC4=O)cn1	96.8	96.2	34	59	60	72	85	0	65	5	86	35	76	96.2	83	99.1	95.7	95.2	90.8	14
COc1cccc(-c2ccc3c(NC(=O)C4CC4)n[nH]c3n2)c1 [SB-710903]	2	0	20	12	20	0	0	22	6	1	5	21	8	0	5	2	19	0	0	30
CCCCc1nn2ncccc2c1-c1ccnc(Nc2ccc(N3CCN(C)CC3)cc2)n1 [GW684941]	8	0	0	43	0	31	71	20	5	0	0	82	0	30	0	0	24	84	83	69
CN(C)S(=O)(=O)c1cc(-c2ccc3nccc(-c4cccc(S(N)(=O)=O)c4)c3c2)cnc1N [GSK1669921]	15	0	16	0	0	10	21	76	2	28	2	44	19	15	6	16	5	10	0	2
O=C(Nc1cccc(-c2nn3ccccc3c2-c2ccnc(Nc3cccc(F)c3)n2)c1)c1c(F)ccc(F)c1Cl [GSK357952]	15	0	28	20	63	14	18	8	24	0	4	0	2	12	0	2	10	16	34	91.2
Cc1ccc(C(=O)Nc2ccc(Nc3ccnc4cc(-c5nccs5)ccc34)cc2O)cc1.Cl [GW494702]	0	0	0	0	0	0	0	30	11	0	0	0	11	6	0	0	11	5	4	30
COc1cccc(C2=C(Nc3ccc(Cl)c(C(=O)O)c3)C(=O)NC2=O)c1 [SB-390769]	17	0	13	0	29	0	100	20	14	0	100	0	2	99.9	19	100	0	0	0	16

SMILES	%Inh [1] [%]	%Inh [2] [%]	%Inh [3] [%]	%Inh [4] [%]	%Inh [5] [%]	%Inh [6] [%]	%Inh [7] [%]	%Inh [8] [%]	%Inh [9] [%]	%Inh [10] [%]	%Inh [11] [%]	%Inh [12] [%]	%Inh (S6K1) [%]	%Inh (SBK1) [%]	%Inh (SGK2) [%]	%Inh (SGK3) [%]	%Inh (SGK) [%]	%Inh (SIK2) [%]	%Inh (SIK) [%]	%Inh (SLK) [%]
Cn1cc(-c2ccc3c(c2)CCN3C(=O)Cc2cccc(F)c2)c2c(N)ncnc21 [GSK2603358]	7	0	35	0	20	3	0	0	20	0	0	43	12	30	18	2	0	0	4	55
Cl.c1ccc(-c2ccc3c(Nc4ccc5[nH]ccc5c4)ccnc3c2)nc1 [GW440138]	0	0	0	3	0	0	0	0	0	15	0	34	0	0	0	6	0	0	0	84
COc1ccc(-c2coc3ccc(-c4nnc(SCc5ccc(OC)c(C(F)(F)F)c5)o4)cc23)cc1	9	15	0	0	1	17	14	19	16	19	25	16	0	0	6	28	0	21	10	9
COc1cccc(NC(=O)NC2CCN(c3ccnc(Nc4cc(OC)c(OC)c(OC)c4)n3)C2)c1 (centres unmarked) [GSK1379763]	0	0	0	35	12	4	0	8	12	0	0	0	0	15	0	7	0	4	0	42
CN1CCN(CCCNc2nccc(-c3c(-c4ccc(F)cc4)nn4cc(C(F)(F)F)ccc34)n2)CC1 [GW621581]	10	0	26	0	0	44	0	17	10	0	0	80	1	8	0	0	12	70	0	42
Cc1ccc(C(=O)N2CC[C@@H](O)C2)cc1-n1c(C)cc(OCc2ccc(F)cc2F)c(Br)c1=O	2	0	0	0	0	0	0	0	0	18	0	2	0	0	0	0	0	27	4	0
COC(=O)Nc1nc2ccc(Oc3ccc(NC(=O)Nc4cc(C(F)(F)F)ccc4F)cc3)cc2n1C.Cl [GW692089]	6	0	0	0	0	0	40	0	0	0	0	0	1	4	0	20	8	0	1	49
COc1ccc(Nc2nccc(NCCNC(=O)c3cc4ccccc4s3)n2)cc1 [GSK1379896]	0	0	3	0	0	0	0	23	0	0	0	0	7	20	6	0	0	0	0	18
O=C(Nc1ccccc1F)NC1CCN(c2ccnc(Nc3ccc(F)cc3)n2)CC1 [GSK1379800]	9	0	0	26	19	0	0	0	0	0	0	6	0	0	0	9	0	0	3	0
O=c1[nH]cc(-c2ccc(N3CCOCC3)cc2)c2sc(-c3cn[nH]c3)cc12 [GSK2276055]	2	0	0	28	29	24	23	7	14	22	0	18	0	0	0	13	0	0	0	0
COCCOCCOc1cc2ncc3c4ccc(C#N)cc4[nH]c3c2cc1OC	0	0	0	44	0	0	79	2	46	8	90	0	61	81	58	47	89	83	13	45
COc1cccc(C(=O)Nc2cccc(Oc3ccc4nc(NC(=O)C5CC5)cn4n3)c2)c1	40	10	0	19	0	12	9	0	5	1	0	0	0	0	0	23	0	27	63	49
Cl.Cl.NCC(C(=O)Nc1cc(Br)c(-c2ccnc3[nH]ccc23)s1)c1ccccc1 (centres unmarked) [GSK1269851]	18	1	10	5	6	0	24	2	100	3	0	2	35	3	0	24	28	0	0	14
CN(c1ccc(NC(=O)Nc2cc(C(F)(F)F)ccc2F)cc1)c1ccnc(Nc2ccc(S(N)(=O)=O)cc2)n1 [GW809893]	26	1	14	4	100	0	8	28	35	0	5	0	40	0	0	22	1	1	22	96.3
O=C(Nc1n[nH]c2nc(-c3ccc(O)cc3)ccc12)C1CC1 [SB-710363]	8	99.5	0	53	14	64	52	0	12	0	70	0	40	0	36	15	43	0	0	61
c1ccc(Oc2ccc(Nc3ccnc4cc(-c5ccc(CNCCN6CCOCC6)o5)ccc34)cc2)nc1 [GW567145]	0	0	0	0	93.3	0	0	0	0	0	0	0	0	8	0	0	17	78	96.4	8
COc1cc(Nc2ncc3c(C)nc(-c4cc5ccccc5[nH]4)n3n2)cc(OC)c1OC [GW869516]	44	0	0	7	91.7	0	49	32	66	0	7	3	0	0	0	1	0	29	20	63
CC(=O)N1CCN(c2ccc(Nc3nccc(-c4sc(C(C)C)nc4-c4cccc(NS(=O)(=O)c5cccc(Cl)c5)c4)n3)cn2)CC1 [GSK1660437]	10	0	14	0	10	0	0	4	5	0	0	6	0	16	0	19	16	89	99	72
O=C(Nc1cccc(-c2nn3ccccc3c2-c2ccnc(Nc3cccc(C(F)(F)F)c3)n2)c1)c1c(F)cccc1F [GSK292658]	10	0	18	0	81	0	3	5	0	14	0	0	0	20	0	8	11	0	9	54
Nc1n[nH]c2cnc(-c3ccccc3)cc12 [SB-642124]	0	71	12	44	23	0	22	23	18	3	19	15	10	22	31	74	74	2	0	0
